Fh CTSL1 inh: blocks F. hepatica cathepsin L1 in PFM18AAP counter-screen | inhibition, % at 5.96 µM | AID 1906 | hit rate 0.49% among 300,000 | recombinant F. hepatica cathepsin L1, Z-Leu-Arg-MCA fluorescence;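 active means inhibition above the mean of all tested compounds plus 3 SD, set per screening campaign, cut at about 17% in these data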
iPSC survival up: enhancers of human iPSC single-cell survival; hiPSC single-cell survival, ATPlite luminescence; 100% = ROCK inhibitor wells, 0% = DMSO; survival enhancement, % at 20 µM; hit rate 0.044% among 360,000; in the data active means survival enhancement above about 18%;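 further: cells exposed to compounds for 16 hours before the ATP read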
CR mimetic SO: yeast age-related superoxide inhibition as caloric restriction mimetic; superoxide response (% of plate mean), % at 10 µM; AID 2690; hit rate 0.18% among 330,000; S. cerevisiae aged cells, superoxide DHE fluorescence; active compounds read low;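 active means superoxide response under a set limit, about three screen SD below normal, cut at about 65% in these data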;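 further: yeast aged for seven days with compound at 30 °C before DHE staining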
V-ATPase pH: yeast V-ATPase proton transport regulation by pHLuorin; S. cerevisiae, pHLuorin cytosolic pH fluorescence; response, % at 10 µM; hit rate 0.37% among 350,000; AID 504577; in the data active means response mostly above about 7.3%, no sharp cut-off; inactive means mostly below about 5.4%; further: actives read high
V-ATPase pH SP: modulates yeast V-ATPase proton transport; shares compounds with V-ATPase pH; S. cerevisiae pHLuorin cytosolic pH; response, % at 10 µM; hit rate 2% among 980; AID 602197; in the data active means response above about 24%
Large screens that a line does not name were inactive (follow-up assays come after a bar, where shown). In the library only some 1% were active in any assay of this set; here they are far more common.

O=c1cc(-c2ccc(Cl)cc2)oc(=O)[nH]1	none
COc1cc(OC)cc(C(=O)NNC(=O)c2ccc3ccccc3n2)c1	none (no result: Fh CTSL1 inh, CR mimetic SO)
Cc1nc2c(-c3ccccc3)c(C)nn2c(N)c1-c1ccccc1	none
O=c1[nH]n(-c2ccc(Cl)cc2)c(=O)c(Cl)c1Cl	none | V-ATPase pH SP inactive
O=C(c1cccc(S(=O)(=O)N2CCCC2)c1)N1CCN(c2ccccc2F)CC1	none
O=C(NC1CCCCCC1)c1ccc(CS(=O)Cc2cccc(Cl)c2)o1 (stereo not given)	none
NCCCSC1=NCCCN1	none | V-ATPase pH SP inactive
CCOC(=O)c1[nH]c2ccccc2c1NC(=O)c1nonc1C	none | V-ATPase pH SP inactive
CCCC(=O)C1=C(O)C(C(=O)OC)C(C)(C)CC1=Nc1ccc(C)cc1 (stereo not given)	V-ATPase pH 8.3 | V-ATPase pH SP inactive
O=C(CC(Cc1ccccc1)C(=O)O)Nc1ccc(Cl)c(Cl)c1 (stereo not given)	none
CCc1ccccc1OCC(=O)Nc1cccc(S(=O)(=O)NC2=NCCC2)c1	V-ATPase pH 9.5 (no result: Fh CTSL1 inh) | V-ATPase pH SP inactive
COc1ccc(Cl)cc1S(=O)(=O)N1CCCC(C(=O)N2CCOCC2)C1 (stereo not given)	V-ATPase pH 9.5 | V-ATPase pH SP inactive
COc1ccc(S(=O)(=O)N(CC(=O)N2CCN(C)CC2)c2ccc(C)cc2)cc1OC	V-ATPase pH 11.5 | V-ATPase pH SP inactive
O=S(=O)(Nc1ccc(NS(=O)(=O)c2ccccc2)c(Cl)c1)c1ccccc1	none (no result: Fh CTSL1 inh, CR mimetic SO)
CC(=O)c1cccc(S(=O)(=O)N2CCN(c3ccccc3F)CC2)c1	V-ATPase pH 11.9 | V-ATPase pH SP inactive
CC1(C(=O)NCCC#N)CCN1C(=O)c1ccccc1CCc1ccccc1 (stereo not given)	none (no result: Fh CTSL1 inh, CR mimetic SO, V-ATPase pH)
Cc1onc(-c2ccccc2)c1C(=O)NC1CCCCC1C (stereo not given)	V-ATPase pH 9.2 (no result: Fh CTSL1 inh, CR mimetic SO) | V-ATPase pH SP inactive
COc1ccccc1NC(=S)NCCSc1ccc(Cl)cc1	none
O=C(O)CN(c1cccc(C(F)(F)F)c1)S(=O)(=O)c1ccccc1	V-ATPase pH 8.6 | V-ATPase pH SP inactive
Cn1c(=O)c2cc(S(=O)(=O)NCCC(=O)Nc3ccc(Cl)cc3)ccc2n(C)c1=O	none
CC(=O)N1CCN(C(=O)C2CCN(S(=O)(=O)c3ccccc3C(F)(F)F)CC2)CC1	none (no result: Fh CTSL1 inh)
Cc1cc(Cl)ccc1NC(=S)N1CCN(C(=O)C2CCCO2)CC1 (stereo not given)	none
COc1ccc(/C=C/C(=O)NCCSCc2ccco2)cc1	none
COc1ccc(Cl)cc1NC(=S)NCCSc1ccc(C)cc1	V-ATPase pH 7.6 | V-ATPase pH SP inactive
CNC(=O)COC(=O)c1ccccc1C(=O)c1ccc(Cl)c([N+](=O)[O-])c1	none (no result: Fh CTSL1 inh, CR mimetic SO)
COCCOC(=O)C1=C(C)NC(=O)NC1c1cccc2ccccc12 (stereo not given)	none
CCOC(=O)c1ccc(S(=O)(=O)Nc2ccc(N3CCOCC3)cc2)cc1	none
Cc1c(C)c2cc(Cl)c(OCC(=O)NCCCN3CCCC3=O)cc2oc1=O	V-ATPase pH 11.4 (no result: Fh CTSL1 inh, CR mimetic SO) | V-ATPase pH SP inactive
CCn1c(SCC(=O)NCC(=O)Nc2ccc(F)cc2)nnc1-c1cccs1	V-ATPase pH 8.6 | V-ATPase pH SP inactive
O=C(Cn1cc([N+](=O)[O-])ccc1=O)NC1CCCCC1	none (no result: Fh CTSL1 inh)
O=C(NCC1CCCCC1)c1cccc(-c2ccc(O)cc2)c1	none
CCOC(=O)Cc1nc2ccccc2[nH]1	none | V-ATPase pH SP inactive
O=S(=O)(c1ccccc1)N(CC(O)Cn1c2ccccc2c2ccccc21)c1ccccc1 (stereo not given)	V-ATPase pH 7.8 | V-ATPase pH SP inactive
C[C@@H]1C=C[C@](Cc2ccccc2)(C(=O)NCC2CC2)N1C(=O)c1ccccc1	V-ATPase pH 10.6 | V-ATPase pH SP inactive
CCOC(=O)c1nc2ccccc2c(C)c1C	none | V-ATPase pH SP inactive
O=C(C1CCCCC1)N1CCC(CO)(Cc2ccccc2Cl)CC1	V-ATPase pH 8.6 | V-ATPase pH SP inactive
Cc1ccc(C2=N/C(=C\c3cccnc3)C(=O)O2)cc1	none
O=C(NCCO)C(c1ccccc1)c1ccccc1	none
CC1CCCCC12NC(=O)N(CC(=O)Nc1ccc(S(=O)(=O)N3CCOCC3)cc1)C2=O (stereo not given)	none
CC/C(C)=N\NC(=O)CNC(=O)c1ccc(Cl)cc1Cl	V-ATPase pH 12.1 | V-ATPase pH SP inactive
O=C(NCc1cccs1)c1csc([C@@H]2C[C@H](O)[C@@H](CO)O2)n1	none (no result: Fh CTSL1 inh, CR mimetic SO, V-ATPase pH)
COc1ccc([C@H]2CC(=O)C[C@@H](CCn3cc(-c4ccncc4)nn3)O2)cc1	none (no result: Fh CTSL1 inh, CR mimetic SO, V-ATPase pH)
CCOCC(=O)N1CCN(Cc2ccc3c(c2)OCO3)CC1	V-ATPase pH 9.3 | V-ATPase pH SP inactive
Cc1nn(Cc2c(F)c(F)c(F)c(F)c2F)c(C)c1NC(=O)c1ccc(COc2ccccc2Cl)cc1	V-ATPase pH 16.2 (no result: Fh CTSL1 inh, CR mimetic SO) | V-ATPase pH SP inactive
COc1cc(-c2cc(=O)c3ccccc3o2)ccc1O	V-ATPase pH 7.7 | V-ATPase pH SP inactive
CC(C)c1ccc(C(=O)OCC(=O)Nc2cccc(S(=O)(=O)NC3=NCCC3)c2)cc1	V-ATPase pH 7.2 (no result: Fh CTSL1 inh, CR mimetic SO) | V-ATPase pH SP inactive
CCCN1CCC(=NNc2ccc(S(=O)(=O)N3CCOCC3)cc2[N+](=O)[O-])CC1	none
O=c1[nH]c(=O)n(CCCc2ccccc2)cc1-c1ccccc1	none (no result: Fh CTSL1 inh, CR mimetic SO)
O=S(=O)(O)c1cc(O)ccc1O	V-ATPase pH 15.1 | V-ATPase pH SP inactive
COc1ccccc1-c1noc2c1C(=O)NCC2	none (no result: Fh CTSL1 inh, CR mimetic SO)
COc1ccc(CNC(C)CCc2ccccc2)cc1 (stereo not given)	none
CCC(=O)N(CCC(c1ccco1)c1ccccc1OC)Cc1cccs1 (stereo not given)	none
O=CN1N=C(c2ccccc2)CC1c1ccc(Cl)cc1 (stereo not given)	none
O=c1cc2c(nn1Cc1ccccc1Cl)-c1ccccc1CC2	none
O=C(NCC1CC1)C1(C(F)(F)F)CC(CCc2ccccc2)CCCO1 (stereo not given)	V-ATPase pH 10.0 | V-ATPase pH SP inactive
CC(=O)OC(C(=O)N1CCN(c2ccccc2F)CC1)c1ccccc1 (stereo not given)	V-ATPase pH 12.2 | V-ATPase pH SP inactive
FC(F)c1nc2ccccc2[nH]1	none
COC(=O)c1cccc(S(=O)(=O)N2CCOCC2)c1	none
CC1CN(C(=O)c2ccc(C(=O)c3ccccc3)cc2)CC(C)O1 (stereo not given)	V-ATPase pH 10.6 | V-ATPase pH SP inactive
O=C(CN1Cc2ccccc2C1=O)Nc1ccc2c(c1)OCCO2	V-ATPase pH 10.9 | V-ATPase pH SP inactive
COc1ccc(-n2ccn(CC(=O)Nc3ccc(OC)cc3OC)c(=O)c2=O)cc1	V-ATPase pH 9.4 | V-ATPase pH SP inactive
